Screening results from PubChem BioAssay.
HSP90 refold inh = HSP90 inhibitors, primary screen, cell lysate, luminescence; Heat shock protein HSP 90 (rabbit reticulocyte lysate; luciferase refolding); 290,000 tested, 0.91% active; AID 1789, 2009; inhibition, % at 5.6 µM; Rabbit reticulocyte lysate, luciferase refolding luminescence, 3 h;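 active means inhibition above the screen-wide mean plus 3 SD, computed separately per campaign, cut at about 16% in these data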;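 further: inhibitors lower the luminescence because luciferase stays unfolded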
ARNT TACC3 PPI = disruptors of ARNT/TACC3 protein interaction, primary screen, biochemical, AlphaScreen, single concentration; Transforming acidic coiled-coil-containing protein 3 (Homo sapiens), Q9Y6A5; AlphaScreen His-ARNT PAS-B/GST-TACC3 binding, luminescence; TACC3 fragment carries E629A point mutation; inhibition, % at 9.99 µM; 390,000 tested, 0.66% active; AID 623870, 2012;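 active means mean inhibition of replicates at least 50% and at least half of replicates each reaching 50%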
HSF-1 act = HSF-1 activators, primary screen, NIH3T3-HGL cells, MG132 stress, luminescence, single point; activation, % at 9 µM; NIH3T3-HGL HSF-1 luciferase reporter, 8 h; 100% = twice DMSO control signal; 300,000 tested, 1.7% active; AID 504408, 2011;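 active means mean replicate activation of at least 50% with a set share of replicates each reaching 50%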
HSF1 inhib = HSF1 inhibitors in luciferase reporter cells, primary screen, cell-based, NIH3T3, luminescence; 300,000 tested, 0.77% active; NIH3T3-HGL HSE-luciferase, MG132-induced, luminescence 8 h; active compounds read low; activity change, negative = inhibition, % at 7.5 µM (by protocol);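 active means more than half of replicate wells show activity change below -50%, luminescence cut by over half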;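 further: luciferase reports HSF-1 transcriptional activity via heat shock element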
HIF act = HIF pathway transcriptional activators, primary screen, cell-based, U2OS HRE-luciferase, luminescence. activation, % at 7.5 µM (by protocol). U2OS HRE-luciferase reporter; normalized: DMSO 0%, desferrioxamine 100%. 300,000 tested, 0.32% active;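 active means mean activation of at least 10% of the iron chelator positive control signal, with at least half of replicates also reaching 10%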
Large screens that a line does not name were inactive; ! = a repeat was not active. Only some compounds are listed: those with a hit (about 3.1% of all), similar ones and a draw of the others.

COc1ccc(CN2CC=C(c3ccc(F)cc3)CC2)cc1Br	HSF1 inhib -67.9
CCCc1[nH]nc2c1C1(C(=O)N(Cc3ccccc3)c3ccccc31)C(C(=O)OC)=C(N)O2 (configuration not stated)	HSF-1 act 55.5
CCCCC1C(=O)NC(=S)NC1=O	HSF1 inhib -67 (no result: ARNT TACC3 PPI)
Cc1cc([N+](=O)[O-])c2ccccc2[n+]1[O-]	HSF1 inhib -78.0
O=C(N/N=C/c1c(O)n(CCC2=CCCCC2)c(=S)[nH]c1=O)c1ccccc1	none
O=C1NC(=O)C(=Cc2ccc(OCCOc3ccc([N+](=O)[O-])cc3)cc2)C(=O)N1	ARNT TACC3 PPI active
CSCc1nnc2n1-c1ccc(Cl)cc1C(c1ccccc1)=NC2	HSF1 inhib -86.6
COc1ccc(Oc2cc(NC(=O)c3nn(C)cc3[N+](=O)[O-])cc([N+](=O)[O-])c2)cc1	HSF1 inhib -54
O=C(Cc1ccccn1)N1CCCCN2[C@H](C1)[C@@H](c1ccc(-c3ccccc3F)cc1)[C@@H]2CO	none (no result: HSP90 refold inh, HSF-1 act, HSF1 inhib, HIF act)
COC(=O)[C@H]1[C@H](CO)[C@H]2Cn3c(ccc(-c4ccc(F)cc4)c3=O)[C@@H]1N2C(C)=O	none (no result: HSP90 refold inh, HSF-1 act, HSF1 inhib, HIF act)
CSc1ccc(C(=O)C2CCCN(Cc3cccnc3)C2)cc1 (configuration not stated)	HSF-1 act 104
CN1CC[C@@]2(C)c3cc(O)ccc3N(C)C2O1 (some centres not stated)	ARNT TACC3 PPI 30.4 (no result: HSP90 refold inh)
Cc1ccc(-n2c(O)c(/C=N/NC(=O)c3ccncc3)c(=O)[nH]c2=O)cc1	none (no result: ARNT TACC3 PPI)
CN1CC[C@@]2(C)c3cc(O)ccc3N(C)[C@@H]12	ARNT TACC3 PPI 47.0! (no result: HSP90 refold inh, HSF-1 act, HSF1 inhib, HIF act)
CCCc1[nH]nc2c1C1(C(=O)N(CC(N)=O)c3ccccc31)C(C(=O)OC)=C(N)O2 (configuration not stated)	none
COc1ccc(CCn2c(O)c(/C=N/NC(=O)c3ccncc3)c(=O)[nH]c2=O)cc1OC	ARNT TACC3 PPI 76
CC=Cc1ccc2n(c1=O)C[C@H]1[C@H](CO)[C@@H](C(=O)N(C)C)N[C@@H]21 (mixture of isomers)	none (no result: HSP90 refold inh, HSF-1 act, HSF1 inhib, HIF act)
O=C(N/N=C/c1c(O)n(-c2ccccc2)c(=O)[nH]c1=O)c1ccncc1	ARNT TACC3 PPI 71
Cc1ccccc1-n1c(O)c(/C=N/Nc2nc3c(c(=O)n(C)c(=O)n3C)n2C)c(=O)[nH]c1=S	ARNT TACC3 PPI 51
O=C(N/N=C/c1c(O)n(Cc2ccc(F)cc2)c(=O)[nH]c1=O)c1ccccc1	ARNT TACC3 PPI 50
COCCn1c(O)c(/C=N/NC(=O)CSC(=S)N2CCCC2)c(=O)[nH]c1=S	ARNT TACC3 PPI 61 (no result: HSP90 refold inh, HSF-1 act, HSF1 inhib, HIF act)
COCCOC(=O)c1c(N)n(Cc2ccc(OC)cc2)c2nc3ccccc3nc12	none
Cc1ccc(-n2c(O)c(/C=N/Nc3ccccc3)c(=O)[nH]c2=O)cc1C	none (no result: ARNT TACC3 PPI)
Cc1ccc2c(c1)N(CCC(=O)N1CCC3(CC1)OCCO3)C(=O)CO2	none
Cn1c(=O)c2c(nc(N/N=C/c3c(O)n(C4CCCCC4)c(=S)[nH]c3=O)n2C)n(C)c1=O	ARNT TACC3 PPI 52
COC(=O)[C@H]1[C@H](CO)[C@H]2Cn3c(ccc(C4=CCCC4)c3=O)[C@@H]1N2Cc1ccccn1	none (no result: HSP90 refold inh, HSF-1 act, HSF1 inhib, HIF act)
COC(=O)[C@H]1[C@H](CO)[C@H]2Cn3c(ccc(-c4ccccc4F)c3=O)[C@@H]1N2	none (no result: HSP90 refold inh, HSF-1 act, HSF1 inhib, HIF act)
CCCNC(=O)c1c(N)n(Cc2ccco2)c2nc3ccccc3nc12	none (no result: ARNT TACC3 PPI)
O=C1NC(=O)C(=Cc2cccc(OCCOc3ccccc3)c2)C(=O)N1	none
COC(=O)[C@@H]1[C@@H](CO)[C@@H]2Cn3c(ccc(-c4cccnc4)c3=O)[C@H]1N2S(=O)(=O)c1ccccc1F	none (no result: HSP90 refold inh, HSF-1 act, HSF1 inhib, HIF act)
Cc1cccc(-n2c(O)c(/C=N/Nc3nc4c(c(=O)n(C)c(=O)n4C)n3C)c(=O)[nH]c2=S)c1	ARNT TACC3 PPI 72
CC(C)CNC(=O)c1c(N)n(Cc2ccco2)c2nc3ccccc3nc12	HSF-1 act 55.7
O=C(N/N=C/c1c(O)n(-c2ccccc2)c(=S)[nH]c1=O)c1ccccc1	ARNT TACC3 PPI 64
CCN(CC)c1ccc(CN2CC=C(c3ccc(F)cc3)CC2)cc1	none
COC(=O)[C@@H]1[C@@H](CO)[C@@H]2Cn3c(ccc(-c4ccccc4F)c3=O)[C@H]1N2C(=O)C1CCC1	none (no result: HSP90 refold inh, HSF-1 act, HSF1 inhib, HIF act)
O=C(O)[C@H]1[C@H](CO)[C@H]2Cn3c(ccc(C4=CCCC4)c3=O)[C@@H]1N2C(=O)Cc1ccccn1	none (no result: HSP90 refold inh, HSF-1 act, HSF1 inhib, HIF act)
CC(Cc1ccccc1)NCC(=O)Nc1cc(N(C)C)nc2ccccc12 (configuration not stated)	HSF-1 act 58.0
CC(=O)NC1=C(N2CC2C)C(=O)C(NC(C)=O)=C(N2CC2C)C1=O (configuration not stated)	ARNT TACC3 PPI 8.8 (no result: HSP90 refold inh, HSF-1 act, HSF1 inhib, HIF act)
N#CC(c1cccnc1)N1CCOCC1 (configuration not stated)	HSP90 refold inh 16
Cc1ccccc1-c1ccc([C@@H]2[C@H]3CN(C(=O)Cc4ccccn4)CCCCN3[C@H]2CO)cc1	none (no result: HSP90 refold inh, HSF-1 act, HSF1 inhib, HIF act)
CCCCC(=O)N/N=C/c1c(O)n(Cc2ccc(F)cc2)c(=O)[nH]c1=O	ARNT TACC3 PPI 69
O=C(Cc1ccncc1)N1CCCCN2[C@H](C1)[C@H](c1ccc(C#CC3(O)CCCC3)cc1)[C@@H]2CO	none (no result: HSP90 refold inh, HSF-1 act, HSF1 inhib, HIF act)
S=C(NCCc1ccccc1)NCCc1cnc[nH]1	ARNT TACC3 PPI 57.3
COC(=O)[C@H]1[C@H](CO)[C@H]2Cn3c(ccc(/C=C/c4ccccc4)c3=O)[C@@H]1N2C(=O)C1CC1	none (no result: HSP90 refold inh, HSF-1 act, HSF1 inhib, HIF act)
CC1(C)C[C@H]2C=C(C=O)[C@]3(C=O)C[C@]3(C)[C@H]2C1	HSF1 inhib -76
CC1Oc2cc3c(-c4c(O)cc(O)c5c(O)c6c(cc45)OC(C)C(C)C6=O)c(O)cc(O)c3c(O)c2C(=O)C1C (configuration not stated)	ARNT TACC3 PPI 79.7
Cc1ccc2c(c1)N(C(=O)CCC(=O)N1CCC3(CC1)OCCO3)CCO2	HSF1 inhib -50.9
CCOC(=O)c1c(N)n(Cc2ccc(OC)cc2)c2nc3ccccc3nc12	none (no result: ARNT TACC3 PPI)
O=c1[nH]c(O)c(N=Nc2cc([N+](=O)[O-])ccc2O)c(=O)[nH]1	ARNT TACC3 PPI 56.6
COC(=O)[C@H]1[C@H](CO)[C@H]2Cn3c(ccc(-c4ccc(F)cc4)c3=O)[C@@H]1N2Cc1ccccc1	none (no result: HSP90 refold inh, HSF-1 act, HSF1 inhib, HIF act)
CC(=O)Cc1c[nH]c2ccccc12	HSF1 inhib -90.8 (no result: ARNT TACC3 PPI)
